Here are results for eleven compounds from ChEMBL document CHEMBL3988442, “University of Dundee, Small-Polar-MMV Screening Library” (2021).

For some of these results: Entries with a potency or affinity are not part of this list.

Set-up in all cases: scale not given: direction of the effect not stated beside the values
For experiment [1], the target named is Protein translocase subunit SecA (Escherichia coli (strain K12)) (UniProt P10408). The experiment in a line: Assay to Identify E. coli SecA ATPase Inhibitors. Type of experiment: functional. Particulars: 30 µM.
The target of experiment [2] is T1, Ubiquitin-activating enzyme e1, putative (Leishmania donovani (strain BPK282A1)) (UniProt E9BSI1).
T1 sequence (whole entry): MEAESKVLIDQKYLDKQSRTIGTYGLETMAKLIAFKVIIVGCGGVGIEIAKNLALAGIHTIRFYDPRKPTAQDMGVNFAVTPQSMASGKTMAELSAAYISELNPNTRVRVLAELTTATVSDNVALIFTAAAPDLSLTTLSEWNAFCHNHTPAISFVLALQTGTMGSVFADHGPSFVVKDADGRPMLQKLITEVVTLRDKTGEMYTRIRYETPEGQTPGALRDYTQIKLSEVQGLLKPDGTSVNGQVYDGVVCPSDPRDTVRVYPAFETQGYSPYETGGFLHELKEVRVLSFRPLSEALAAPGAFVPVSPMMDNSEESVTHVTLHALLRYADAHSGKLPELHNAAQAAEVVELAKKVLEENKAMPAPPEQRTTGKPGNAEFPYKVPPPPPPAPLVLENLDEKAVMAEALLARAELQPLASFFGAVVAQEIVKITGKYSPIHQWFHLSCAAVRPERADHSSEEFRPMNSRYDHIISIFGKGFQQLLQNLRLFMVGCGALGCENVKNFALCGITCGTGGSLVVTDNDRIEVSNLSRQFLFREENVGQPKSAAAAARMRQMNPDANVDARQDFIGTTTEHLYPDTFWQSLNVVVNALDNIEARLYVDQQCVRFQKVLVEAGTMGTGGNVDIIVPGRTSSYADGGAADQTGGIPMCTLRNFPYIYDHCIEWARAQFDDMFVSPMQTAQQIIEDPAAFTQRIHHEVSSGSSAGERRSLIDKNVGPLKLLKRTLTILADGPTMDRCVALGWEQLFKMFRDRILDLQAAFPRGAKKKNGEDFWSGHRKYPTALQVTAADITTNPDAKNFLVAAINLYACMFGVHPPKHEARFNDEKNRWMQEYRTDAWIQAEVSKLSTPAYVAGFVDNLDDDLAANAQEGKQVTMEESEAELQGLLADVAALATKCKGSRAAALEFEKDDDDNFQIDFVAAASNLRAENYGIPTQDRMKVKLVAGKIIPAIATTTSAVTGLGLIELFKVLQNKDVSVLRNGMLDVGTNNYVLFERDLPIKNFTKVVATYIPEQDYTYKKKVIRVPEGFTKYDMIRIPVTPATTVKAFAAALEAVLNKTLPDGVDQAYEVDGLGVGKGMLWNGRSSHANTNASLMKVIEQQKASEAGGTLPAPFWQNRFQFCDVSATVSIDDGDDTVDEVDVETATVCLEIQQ
Kind of experiment: Leishmania donovani Ubiquitin Activating Enzyme (LdE1). The experiment is classed as functional. As to conditions: 30 µM.

For experiment [3], the target named is AMP-activated protein kinase, AMPK (Homo sapiens) (UniProt P54646+O43741+P54619+Q9UGJ0+Q9Y478+Q13131+Q9UGI9). The experiment in a line: AMP-dependent Kinase enzyme assay. An in vitro enzyme assay that detects ADP turnover that is directly proportional to AMPK activity. This uses naive AMPK that is activated during the assay with MK-8722. Type of experiment: functional. As to conditions: 30 µM.

The target in experiment [4] is Sialic acid-binding Ig-like lectin 9 (Homo sapiens) (UniProt Q9Y336). The experiment in a line: Hs-Siglec9 ALPHAscreen SOP 20170721. As to conditions: 10 µM. Background: Bead proximity is the source of the signal in Alpha formats.
The test system of a further experiment is Trypanosoma cruzi. The experiment in a line: Trypanosoma cruzi phosphomannomutase and mannose-1-phosphate guanylyltransferase assay. As to conditions: 10 µM. The experiment is classed as functional.
The target in experiment [5] is T2, Arginase-2, mitochondrial (Homo sapiens) (UniProt P78540).
T2 sequence (whole entry): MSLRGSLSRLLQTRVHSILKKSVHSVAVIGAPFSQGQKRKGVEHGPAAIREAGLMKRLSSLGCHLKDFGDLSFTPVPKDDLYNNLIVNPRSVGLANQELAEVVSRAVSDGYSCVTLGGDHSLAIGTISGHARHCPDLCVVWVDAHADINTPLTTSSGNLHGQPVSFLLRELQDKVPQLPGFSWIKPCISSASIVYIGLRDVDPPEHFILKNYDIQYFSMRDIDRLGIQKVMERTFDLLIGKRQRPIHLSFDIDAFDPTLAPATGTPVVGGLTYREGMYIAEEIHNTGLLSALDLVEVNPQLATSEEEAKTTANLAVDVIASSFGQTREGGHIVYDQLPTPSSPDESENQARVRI
The experiment in a line: in vitro enzyme assay to detect the production of urea directly proportional to the activity of Arginase II. Further: in the data most compounds retested in dose-response had high values. The experiment is classed as functional. As to conditions: 33.3 µM.

For experiment [6], the target named is T3, Proteasome subunit beta (Trypanosoma cruzi) (UniProt O96673).
T3 sequence (whole entry): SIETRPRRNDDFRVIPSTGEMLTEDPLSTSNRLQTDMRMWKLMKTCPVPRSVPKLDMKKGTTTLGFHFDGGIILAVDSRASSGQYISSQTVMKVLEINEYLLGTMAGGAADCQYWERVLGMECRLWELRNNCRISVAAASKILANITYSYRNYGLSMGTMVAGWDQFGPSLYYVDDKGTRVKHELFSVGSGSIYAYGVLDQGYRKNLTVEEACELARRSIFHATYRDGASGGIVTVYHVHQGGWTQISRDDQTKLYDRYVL
Kind of experiment: Trypanosoma cruzi proteasome chymotrypsin-like activity (TcProtChymo) assay. Further: in the data most compounds retested in dose-response had high values. The experiment is classed as functional. As to conditions: 9.37 µM.

The species entered for another experiment is Homo sapiens. The experiment in a line: To identify inhibition of the IFN signalling (Jak-Stat) pathway via expression of an eGFP reporter gene under the control of an IFN-stimulated response element (ISRE) containing MxA promoter. Particulars: 30 µM. The experiment is classed as functional. (In general: In a reporter assay the amount or activity of a reporter protein is the signal.)

Experiment [7] has as its target T4, Tyrosyl-tRNA synthetase, putative (Trypanosoma cruzi (strain CL Brener)) (UniProt Q4DSP6).
T4 sequence (whole entry): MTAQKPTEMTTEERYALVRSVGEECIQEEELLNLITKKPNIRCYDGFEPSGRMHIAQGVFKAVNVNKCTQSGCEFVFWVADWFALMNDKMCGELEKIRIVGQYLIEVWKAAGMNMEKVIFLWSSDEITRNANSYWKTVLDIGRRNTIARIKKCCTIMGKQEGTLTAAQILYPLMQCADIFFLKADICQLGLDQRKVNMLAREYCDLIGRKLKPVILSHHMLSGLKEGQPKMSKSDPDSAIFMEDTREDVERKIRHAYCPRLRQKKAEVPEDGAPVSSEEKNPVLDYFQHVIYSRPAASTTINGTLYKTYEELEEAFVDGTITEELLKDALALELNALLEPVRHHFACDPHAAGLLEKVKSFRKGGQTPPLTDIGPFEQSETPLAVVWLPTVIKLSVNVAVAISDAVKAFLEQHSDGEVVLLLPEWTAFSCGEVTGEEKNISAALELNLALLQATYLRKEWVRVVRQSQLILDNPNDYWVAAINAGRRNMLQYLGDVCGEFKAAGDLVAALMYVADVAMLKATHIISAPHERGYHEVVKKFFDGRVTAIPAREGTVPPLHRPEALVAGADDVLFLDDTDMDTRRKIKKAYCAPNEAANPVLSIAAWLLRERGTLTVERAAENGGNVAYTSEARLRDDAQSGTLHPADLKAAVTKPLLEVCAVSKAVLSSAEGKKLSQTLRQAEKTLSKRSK
Kind of experiment: Trypanosoma cruzi tyrosyl tRNA synthetase (TcYRS) _High Tyrosine SOP. Further: in the data most compounds retested in dose-response had high values. Type of experiment: functional. As to conditions: 30 µM.

In experiment [8] the target is T4, Tyrosyl-tRNA synthetase, putative (Trypanosoma cruzi (strain CL Brener)). The experiment in a line: Trypanosoma cruzi tyrosyl tRNA synthetase (TcYRS) SOP. Particulars: 30 µM. Type of experiment: functional.
For experiment [9], the target named is Chromo domain-containing protein 1 (Saccharomyces cerevisiae (strain ATCC 204508 / S288c) (Baker's yeast)) (UniProt P32657). The experiment in a line: ScCHD-1 Enzyme Inhibition Assay. Further: in the data most compounds retested in dose-response had high values. Type of experiment: functional. As to conditions: 30 µM.
Sequence of Chromo domain-containing protein 1 (Saccharomyces cerevisiae (strain ATCC 204508 / S288c) (Baker's yeast)) (P32657 whole entry, the tested form may be a part): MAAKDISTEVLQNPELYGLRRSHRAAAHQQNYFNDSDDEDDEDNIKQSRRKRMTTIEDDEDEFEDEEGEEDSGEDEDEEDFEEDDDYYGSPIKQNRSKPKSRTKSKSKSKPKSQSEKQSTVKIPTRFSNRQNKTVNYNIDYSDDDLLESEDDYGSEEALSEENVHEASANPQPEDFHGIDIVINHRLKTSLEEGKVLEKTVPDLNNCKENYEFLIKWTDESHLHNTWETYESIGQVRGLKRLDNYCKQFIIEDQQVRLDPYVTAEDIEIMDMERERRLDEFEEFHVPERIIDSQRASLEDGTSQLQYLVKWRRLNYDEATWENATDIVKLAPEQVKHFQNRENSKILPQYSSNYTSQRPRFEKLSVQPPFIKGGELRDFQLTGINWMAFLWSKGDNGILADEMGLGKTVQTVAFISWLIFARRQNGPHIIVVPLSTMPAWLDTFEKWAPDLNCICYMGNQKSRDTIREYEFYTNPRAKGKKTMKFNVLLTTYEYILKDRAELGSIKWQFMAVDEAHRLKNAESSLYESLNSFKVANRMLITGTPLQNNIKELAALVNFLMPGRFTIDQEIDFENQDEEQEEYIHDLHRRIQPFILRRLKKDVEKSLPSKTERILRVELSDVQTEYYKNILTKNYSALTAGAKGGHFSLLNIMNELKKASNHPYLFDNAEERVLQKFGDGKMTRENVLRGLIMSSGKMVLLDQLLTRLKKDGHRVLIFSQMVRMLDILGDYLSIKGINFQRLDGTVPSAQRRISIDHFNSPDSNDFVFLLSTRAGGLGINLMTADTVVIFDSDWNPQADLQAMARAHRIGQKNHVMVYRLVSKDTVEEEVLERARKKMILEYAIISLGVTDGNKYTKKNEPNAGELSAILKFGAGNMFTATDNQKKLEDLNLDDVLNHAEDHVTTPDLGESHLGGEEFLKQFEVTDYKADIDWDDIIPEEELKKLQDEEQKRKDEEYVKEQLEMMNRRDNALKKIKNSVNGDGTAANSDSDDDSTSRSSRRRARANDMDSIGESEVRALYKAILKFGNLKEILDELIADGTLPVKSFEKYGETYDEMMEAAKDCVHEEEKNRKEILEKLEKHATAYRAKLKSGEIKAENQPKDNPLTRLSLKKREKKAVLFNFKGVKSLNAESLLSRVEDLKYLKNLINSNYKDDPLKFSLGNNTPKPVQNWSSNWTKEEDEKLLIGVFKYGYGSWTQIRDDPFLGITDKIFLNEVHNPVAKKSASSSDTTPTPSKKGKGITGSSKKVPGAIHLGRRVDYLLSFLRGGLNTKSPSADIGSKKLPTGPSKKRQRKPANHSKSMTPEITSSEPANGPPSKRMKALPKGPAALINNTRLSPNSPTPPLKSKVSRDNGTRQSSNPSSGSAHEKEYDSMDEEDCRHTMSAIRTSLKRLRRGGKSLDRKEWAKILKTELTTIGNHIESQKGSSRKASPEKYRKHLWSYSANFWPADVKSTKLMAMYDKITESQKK

Sequence of Protein translocase subunit SecA (Escherichia coli (strain K12)) (P10408 whole entry): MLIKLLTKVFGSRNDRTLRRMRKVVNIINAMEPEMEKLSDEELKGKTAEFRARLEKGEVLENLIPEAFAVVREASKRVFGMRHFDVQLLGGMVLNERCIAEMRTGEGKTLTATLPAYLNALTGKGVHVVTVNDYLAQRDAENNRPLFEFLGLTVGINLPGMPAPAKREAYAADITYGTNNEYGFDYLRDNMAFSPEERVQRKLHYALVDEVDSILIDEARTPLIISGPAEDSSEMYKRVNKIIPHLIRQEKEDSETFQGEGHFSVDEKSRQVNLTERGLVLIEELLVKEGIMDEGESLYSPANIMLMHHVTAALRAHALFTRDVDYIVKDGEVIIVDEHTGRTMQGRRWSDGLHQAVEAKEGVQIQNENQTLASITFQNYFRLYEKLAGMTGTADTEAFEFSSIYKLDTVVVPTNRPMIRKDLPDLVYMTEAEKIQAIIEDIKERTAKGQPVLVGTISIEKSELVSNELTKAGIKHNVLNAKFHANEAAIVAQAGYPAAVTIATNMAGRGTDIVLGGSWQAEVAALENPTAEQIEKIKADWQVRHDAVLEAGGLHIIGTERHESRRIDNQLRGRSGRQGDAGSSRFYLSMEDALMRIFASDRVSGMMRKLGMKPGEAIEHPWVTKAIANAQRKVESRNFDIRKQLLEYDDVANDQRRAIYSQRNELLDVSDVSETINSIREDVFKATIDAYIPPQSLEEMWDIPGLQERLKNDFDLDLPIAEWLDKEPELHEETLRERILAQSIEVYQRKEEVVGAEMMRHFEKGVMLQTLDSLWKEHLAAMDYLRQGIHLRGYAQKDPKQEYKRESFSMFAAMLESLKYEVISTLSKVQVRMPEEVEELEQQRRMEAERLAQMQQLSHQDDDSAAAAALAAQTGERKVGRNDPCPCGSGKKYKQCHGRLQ
Sequence of Sialic acid-binding Ig-like lectin 9 (Homo sapiens) (Q9Y336 whole entry): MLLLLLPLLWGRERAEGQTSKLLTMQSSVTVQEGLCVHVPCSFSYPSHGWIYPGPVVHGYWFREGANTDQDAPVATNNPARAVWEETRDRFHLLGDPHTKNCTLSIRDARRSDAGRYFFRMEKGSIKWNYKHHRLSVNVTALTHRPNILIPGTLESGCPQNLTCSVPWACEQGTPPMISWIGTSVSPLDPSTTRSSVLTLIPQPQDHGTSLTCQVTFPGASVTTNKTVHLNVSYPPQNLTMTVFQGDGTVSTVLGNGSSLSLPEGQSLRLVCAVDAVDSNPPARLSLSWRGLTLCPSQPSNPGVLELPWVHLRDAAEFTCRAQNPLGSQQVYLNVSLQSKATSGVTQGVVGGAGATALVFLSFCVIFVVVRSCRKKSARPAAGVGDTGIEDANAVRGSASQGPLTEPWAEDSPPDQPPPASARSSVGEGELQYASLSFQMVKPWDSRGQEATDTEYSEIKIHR

On to `COc1ccc(CN2CCn3cc(CN4CCN(C)CC4)nc3C2)cc1`, for which the Percent Effect was -4.41% in experiment [1]; 8.11% in experiment [2]; 4.53% in [3]; -5.52% in experiment [4]; -2.83% with Trypanosoma cruzi; 4.78% in experiment [5]. Moreover, the Percent Effect in [6] was 18.4%; in the experiment filed under Homo sapiens it was -7.72%; in experiment [7], -2.16%; in [8], 5.13%; in [9], 3.23%.
Regarding `COC(=O)c1ccccc1NC(=O)c1nc2ccccc2n(C)c1=O`, the Percent Effect is -1.59% in experiment [1]; 10.4% in [2]; 1.48% in experiment [3]; -0.871% in experiment [4]; 5.82% in the experiment with Trypanosoma cruzi; 1.94% in experiment [5]. The Percent Effect was 6.79% in experiment [6]; 17% in the experiment listed under Homo sapiens; 4.23% in experiment [7]; 16.7% in experiment [8]; -8.57% in [9].
For the compound `COc1cccc(COCC(=O)N2CCCC(N3CCCC3)CC2)c1` (stereo unspecified), the Percent Effect in experiment [1] was -1.29%; in experiment [2] it was -10.5%; in experiment [3], 4.62%; in experiment [4] it was -2.23%; in the experiment with Trypanosoma cruzi, 2.26%; in experiment [5], 0%. In addition, the Percent Effect in experiment [6] is 6.52%; in the experiment listed under Homo sapiens it was -5.01%; in experiment [7] it was 14.2%; in [8] it was 7.32%; in experiment [9], -0.94%.
For `CC(C)(C)C(=O)N1CCC2(COCc3cnc(N4CCOCC4)nc32)C1` (stereo unspecified), the Percent Effect was -4.89% in experiment [1]; 4% in [2]; 3.79% in experiment [3]; 6.02% in [4]; -2.36% in the experiment with Trypanosoma cruzi; -7.57% in [5]. Moreover, the Percent Effect in [6] is 9.06%; in the experiment listed under Homo sapiens it was -1.15%; in experiment [7], 2.12%; in experiment [8] it was 2.56%; in experiment [9], -1.68%.
As to `Cc1nc2ccccc2c(=O)n1CCC(=O)N1CCSCC1`, the Percent Effect is -6.49% in experiment [1]; 13.2% in experiment [2]; 14.1% in [3]; 6.54% in [4]; 3.19% in the experiment on Trypanosoma cruzi; 0% in [5]. Besides, the Percent Effect was 6.85% in experiment [6]; 4.99% in the experiment listed under Homo sapiens; 6.37% in experiment [7]; 17.1% in experiment [8]; -13.3% in [9].
Consider `CC(=O)Nc1ccc(S(=O)(=O)NC(=O)CCC2CCCO2)cc1` (stereo unspecified), for which the Percent Effect in experiment [1] was -9.79%; in experiment [2], 10.8%; in experiment [3], -16.6%; in experiment [4], 34.9%; in the experiment with Trypanosoma cruzi, 8.21%; in [5], -16.8%. Also, the Percent Effect is 6.31% in experiment [6]; -1.72% in the experiment listed under Homo sapiens; 1.48% in experiment [7]; 13.6% in experiment [8]; -16.9% in experiment [9].
Consider `O=C(c1cc(Cl)cc(Cl)c1)N1CCN(c2nccs2)CC1`, for which the Percent Effect in experiment [1] is -2.62%; in experiment [2], 13.7%; in [3], 5.26%; in [4] it was 6.34%; with Trypanosoma cruzi, 0.588%; in experiment [5], 10.4%. Besides, the Percent Effect was 19.2% in [6]; 0.362% in the experiment listed under Homo sapiens; 4.3% in experiment [7]; 20% in [8]; -10.5% in experiment [9].
Consider `CN(Cc1nnc(C2CC2)n1C)C1CCN(Cc2ccon2)C1` (stereo unspecified), for which the Percent Effect was -1.9% in experiment [1]; 21.6% in [2]; -11.6% in experiment [3]; -5.53% in [4]; -2.17% in the experiment on Trypanosoma cruzi; -10% in [5]. Also, the Percent Effect is 12.6% in experiment [6]; 7.46% in the experiment listed under Homo sapiens; 5.42% in experiment [7]; 11.1% in experiment [8]; -7.81% in [9].
With `Cc1nn(CC(=O)N2CCCCC2Cn2cccn2)c(C)c1Cl` (stereo unspecified), the Percent Effect in experiment [1] was -2.25%; in experiment [2], 2.7%; in [3] it was 0.616%; in experiment [4], -1.03%; with Trypanosoma cruzi, -4.3%; in experiment [5], 2.92%. In addition, the Percent Effect in experiment [6] was 14.4%; in the experiment filed under Homo sapiens, 7.18%; in [7], 1.98%; in [8], 13.4%; in [9], -2.37%.
For the compound `Cn1cc(-c2csc(N3CCN(C(=O)OC(C)(C)C)CC3)n2)cn1`, the Percent Effect in [1] is -0.688%; in [2] it was 4.17%; in experiment [3] it was -13.6%; in [4], 7.74%; in the experiment on Trypanosoma cruzi, 1.85%; in experiment [5], 30.5%. The Percent Effect in experiment [6] is 8.42%; in the experiment listed under Homo sapiens, 57.3%; in experiment [7], 10.5%; in [8], 12.8%; in experiment [9], -1.57%.
Turning to `Cc1ccc(C)c(NC(=O)N(C)Cc2cnn(C)c2)c1`, the Percent Effect was -3.08% in experiment [1]; 21.6% in experiment [2]; -1.59% in experiment [3]; -5.73% in [4]; -5.94% in the experiment on Trypanosoma cruzi; -0.401% in experiment [5]. The Percent Effect in experiment [6] was 11.3%; in the experiment filed under Homo sapiens, 20.3%; in experiment [7] it was 7.39%; in [8] it was 16.1%; in experiment [9], -4.13%.
